In the supplement of paper PMC11001985:
Values without a mark were called inactive.

These targets were tested with C#CCNC(=O)CCSSCCC(=O)NCCc1ccc(C=O)c(C=O)c1 (assay: lysine labeling ratio R10:1 (500 µM / 50 µM probe), SILAC-ABPP in living cells; higher = lower intrinsic lysine reactivity toward the probe, active = 2 or less). Conditions: HeLa; probe concentrations 500 vs 50 µM.
Method in brief: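 In PBS at room temperature, living HeLa cells grown with SILAC light or heavy labels were treated with 50 µM or 500 µM of an alkyne-tagged, disulfide-linked lysine probe, with label swaps in both directions. Analysis was by LC-MS/MS on a TIMS-TOF Pro after click to biotin-azide, neutravidin capture and DTT release. For each lysine, R is the median across forward and reverse replicates of the filtered median high-probe/low-probe MS1 peptide ratio, capped at 20.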

Chain of UniProt P35579 (P35579 whole entry): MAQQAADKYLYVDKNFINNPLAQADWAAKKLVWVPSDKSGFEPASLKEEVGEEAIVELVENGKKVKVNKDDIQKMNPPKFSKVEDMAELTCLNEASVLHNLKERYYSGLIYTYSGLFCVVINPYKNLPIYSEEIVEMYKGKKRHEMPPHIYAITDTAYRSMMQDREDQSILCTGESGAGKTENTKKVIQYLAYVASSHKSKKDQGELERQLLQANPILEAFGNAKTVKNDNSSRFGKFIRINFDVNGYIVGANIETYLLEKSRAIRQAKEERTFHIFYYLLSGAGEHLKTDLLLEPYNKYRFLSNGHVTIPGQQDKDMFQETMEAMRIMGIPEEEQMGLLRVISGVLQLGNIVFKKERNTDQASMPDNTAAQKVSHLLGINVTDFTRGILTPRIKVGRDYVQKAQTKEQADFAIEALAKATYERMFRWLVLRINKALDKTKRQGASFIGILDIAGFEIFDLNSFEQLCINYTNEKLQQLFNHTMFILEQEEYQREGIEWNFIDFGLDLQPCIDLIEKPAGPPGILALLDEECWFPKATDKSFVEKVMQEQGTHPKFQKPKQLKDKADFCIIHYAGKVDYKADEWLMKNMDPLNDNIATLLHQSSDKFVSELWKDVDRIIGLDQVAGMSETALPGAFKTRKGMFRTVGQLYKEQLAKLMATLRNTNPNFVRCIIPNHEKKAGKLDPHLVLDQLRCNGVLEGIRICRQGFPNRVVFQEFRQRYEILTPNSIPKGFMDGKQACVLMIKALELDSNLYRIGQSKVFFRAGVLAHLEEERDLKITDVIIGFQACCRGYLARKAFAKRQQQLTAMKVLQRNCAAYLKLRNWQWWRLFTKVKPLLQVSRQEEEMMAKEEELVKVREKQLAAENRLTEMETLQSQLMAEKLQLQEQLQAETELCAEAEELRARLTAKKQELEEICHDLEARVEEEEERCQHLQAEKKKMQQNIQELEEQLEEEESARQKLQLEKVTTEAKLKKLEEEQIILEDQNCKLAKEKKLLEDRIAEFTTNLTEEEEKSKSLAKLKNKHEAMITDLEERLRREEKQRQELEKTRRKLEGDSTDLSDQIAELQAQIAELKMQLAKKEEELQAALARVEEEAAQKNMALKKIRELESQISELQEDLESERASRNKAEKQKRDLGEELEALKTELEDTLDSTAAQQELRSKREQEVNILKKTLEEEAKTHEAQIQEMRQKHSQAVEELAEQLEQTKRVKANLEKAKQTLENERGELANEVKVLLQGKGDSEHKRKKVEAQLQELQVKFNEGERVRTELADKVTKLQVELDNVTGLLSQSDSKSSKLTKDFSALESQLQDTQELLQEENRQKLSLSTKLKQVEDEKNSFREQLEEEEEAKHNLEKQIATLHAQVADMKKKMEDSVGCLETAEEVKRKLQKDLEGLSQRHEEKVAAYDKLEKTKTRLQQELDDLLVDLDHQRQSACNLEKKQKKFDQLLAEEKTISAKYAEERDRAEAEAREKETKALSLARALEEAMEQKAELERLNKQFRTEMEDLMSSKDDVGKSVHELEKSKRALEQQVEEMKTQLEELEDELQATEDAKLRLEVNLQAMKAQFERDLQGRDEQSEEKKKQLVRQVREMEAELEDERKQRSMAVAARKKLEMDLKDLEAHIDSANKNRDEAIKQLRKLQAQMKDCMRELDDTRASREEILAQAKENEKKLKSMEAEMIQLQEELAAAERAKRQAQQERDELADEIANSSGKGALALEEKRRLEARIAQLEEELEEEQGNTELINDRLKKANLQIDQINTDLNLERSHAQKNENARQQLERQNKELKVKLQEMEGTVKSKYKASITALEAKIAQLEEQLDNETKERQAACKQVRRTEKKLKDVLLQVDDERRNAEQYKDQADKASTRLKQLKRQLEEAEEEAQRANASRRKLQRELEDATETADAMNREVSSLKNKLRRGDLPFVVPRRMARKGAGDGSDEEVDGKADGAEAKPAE
Chain of UniProt Q9Y6N7 (Q9Y6N7 whole entry): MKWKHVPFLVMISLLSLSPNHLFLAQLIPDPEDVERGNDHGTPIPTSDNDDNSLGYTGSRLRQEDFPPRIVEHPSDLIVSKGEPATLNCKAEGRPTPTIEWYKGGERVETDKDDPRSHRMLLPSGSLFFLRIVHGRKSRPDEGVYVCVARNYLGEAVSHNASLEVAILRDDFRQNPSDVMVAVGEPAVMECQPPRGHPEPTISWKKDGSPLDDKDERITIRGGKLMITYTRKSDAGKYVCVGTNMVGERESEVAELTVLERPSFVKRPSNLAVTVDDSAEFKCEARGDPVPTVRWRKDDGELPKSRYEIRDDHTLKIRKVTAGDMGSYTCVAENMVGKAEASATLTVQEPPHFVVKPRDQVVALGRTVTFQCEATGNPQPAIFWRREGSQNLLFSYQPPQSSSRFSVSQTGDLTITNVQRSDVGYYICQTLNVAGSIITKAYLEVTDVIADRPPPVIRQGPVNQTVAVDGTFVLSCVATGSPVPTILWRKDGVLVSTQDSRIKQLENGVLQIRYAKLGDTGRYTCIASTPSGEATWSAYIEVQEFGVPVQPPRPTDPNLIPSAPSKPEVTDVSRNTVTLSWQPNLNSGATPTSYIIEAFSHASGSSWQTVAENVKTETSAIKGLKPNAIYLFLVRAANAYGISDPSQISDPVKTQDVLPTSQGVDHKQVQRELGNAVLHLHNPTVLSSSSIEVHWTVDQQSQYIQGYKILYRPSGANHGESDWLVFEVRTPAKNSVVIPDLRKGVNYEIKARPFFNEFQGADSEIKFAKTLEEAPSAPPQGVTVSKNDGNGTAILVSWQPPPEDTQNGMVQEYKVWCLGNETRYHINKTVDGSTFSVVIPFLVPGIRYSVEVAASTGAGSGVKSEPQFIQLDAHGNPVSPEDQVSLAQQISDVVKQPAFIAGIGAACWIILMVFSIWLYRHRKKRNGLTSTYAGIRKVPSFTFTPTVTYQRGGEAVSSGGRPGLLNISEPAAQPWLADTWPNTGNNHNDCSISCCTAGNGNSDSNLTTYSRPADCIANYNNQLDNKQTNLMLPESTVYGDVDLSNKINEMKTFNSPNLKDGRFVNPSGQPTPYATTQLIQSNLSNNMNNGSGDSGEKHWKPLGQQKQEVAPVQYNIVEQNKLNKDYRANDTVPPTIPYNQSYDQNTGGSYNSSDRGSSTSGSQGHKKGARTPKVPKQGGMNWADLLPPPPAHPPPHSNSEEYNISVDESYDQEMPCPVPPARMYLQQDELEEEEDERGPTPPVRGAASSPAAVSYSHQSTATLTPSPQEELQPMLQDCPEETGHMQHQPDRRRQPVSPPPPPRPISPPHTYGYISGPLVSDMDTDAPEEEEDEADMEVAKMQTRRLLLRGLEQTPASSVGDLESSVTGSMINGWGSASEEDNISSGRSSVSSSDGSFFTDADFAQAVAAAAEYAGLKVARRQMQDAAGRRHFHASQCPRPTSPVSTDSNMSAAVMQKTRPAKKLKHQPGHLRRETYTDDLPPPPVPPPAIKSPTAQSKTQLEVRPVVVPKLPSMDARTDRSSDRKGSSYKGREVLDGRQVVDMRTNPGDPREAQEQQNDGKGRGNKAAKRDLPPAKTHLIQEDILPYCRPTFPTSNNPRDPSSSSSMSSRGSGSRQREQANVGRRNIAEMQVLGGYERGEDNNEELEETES
Chain of UniProt O15260 (O15260 whole entry): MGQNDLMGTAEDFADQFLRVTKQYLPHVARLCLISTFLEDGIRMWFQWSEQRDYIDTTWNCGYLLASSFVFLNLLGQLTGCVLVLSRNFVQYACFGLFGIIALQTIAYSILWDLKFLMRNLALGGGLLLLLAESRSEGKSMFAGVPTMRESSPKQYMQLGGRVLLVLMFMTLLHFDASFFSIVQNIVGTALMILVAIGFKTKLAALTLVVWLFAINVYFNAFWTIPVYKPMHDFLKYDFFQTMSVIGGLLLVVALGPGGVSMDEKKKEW
Chain of UniProt P13010 (P13010 whole entry): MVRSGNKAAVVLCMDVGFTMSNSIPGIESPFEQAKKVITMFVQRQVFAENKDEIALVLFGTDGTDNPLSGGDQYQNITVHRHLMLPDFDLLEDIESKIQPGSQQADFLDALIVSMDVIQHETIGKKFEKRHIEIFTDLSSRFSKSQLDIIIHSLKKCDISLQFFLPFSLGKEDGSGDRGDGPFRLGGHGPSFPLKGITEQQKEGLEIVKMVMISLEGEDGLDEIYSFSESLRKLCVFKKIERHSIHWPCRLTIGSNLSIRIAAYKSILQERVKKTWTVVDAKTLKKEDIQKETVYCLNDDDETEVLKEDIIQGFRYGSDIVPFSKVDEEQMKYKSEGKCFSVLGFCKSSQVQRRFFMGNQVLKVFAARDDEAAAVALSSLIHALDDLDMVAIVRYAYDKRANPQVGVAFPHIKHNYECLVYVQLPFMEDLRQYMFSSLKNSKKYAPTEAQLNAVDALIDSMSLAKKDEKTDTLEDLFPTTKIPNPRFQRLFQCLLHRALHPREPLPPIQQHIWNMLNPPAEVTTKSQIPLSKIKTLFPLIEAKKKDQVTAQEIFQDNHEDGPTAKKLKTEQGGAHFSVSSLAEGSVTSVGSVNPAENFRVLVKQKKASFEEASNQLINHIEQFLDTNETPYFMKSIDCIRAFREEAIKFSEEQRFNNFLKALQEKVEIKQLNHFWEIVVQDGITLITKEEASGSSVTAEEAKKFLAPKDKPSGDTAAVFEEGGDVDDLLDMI
Chain of UniProt P02533 (P02533 whole entry): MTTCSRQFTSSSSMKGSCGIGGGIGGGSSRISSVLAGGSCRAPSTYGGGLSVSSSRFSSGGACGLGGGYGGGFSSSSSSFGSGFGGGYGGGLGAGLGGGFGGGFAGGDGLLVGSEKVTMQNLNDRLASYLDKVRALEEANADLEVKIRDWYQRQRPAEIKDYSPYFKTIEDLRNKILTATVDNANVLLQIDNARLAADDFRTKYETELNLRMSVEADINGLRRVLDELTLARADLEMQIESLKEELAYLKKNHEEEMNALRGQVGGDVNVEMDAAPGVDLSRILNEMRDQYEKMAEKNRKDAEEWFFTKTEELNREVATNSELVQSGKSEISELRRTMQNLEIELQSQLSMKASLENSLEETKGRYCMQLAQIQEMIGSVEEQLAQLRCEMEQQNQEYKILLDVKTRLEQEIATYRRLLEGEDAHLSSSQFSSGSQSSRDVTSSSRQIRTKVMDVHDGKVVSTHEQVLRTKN

Row | Target | lysine labeling ratio R10:1
1 | PLXND1 (lysine site: K310) (UniProt Q9Y4D7) | 3.11
2 | UniProt P62249 (lysine site: K26) | 1.43 (active)
3 | SURF4 (lysine site: K154) (UniProt O15260) | 4.16
4 | XRCC6 (lysine site: K516) (UniProt P12956) | 0.712 (active)
5 | MYH9 (lysine site: K1669) (UniProt P35579) | 5.57
6 | UniProt Q8N441 (lysine site: K30) | 3.03
7 | UniProt P26639 (lysine site: K243) | 3.1
8 | ITGA5 (lysine site: K965) (UniProt P08648) | 0.705 (active)
9 | PLS3 (lysine site: K346) (UniProt P13797) | 0.842 (active)
10 | ACTN4 (lysine site: K437) (UniProt O43707) | 2.2
11 | IGF2R (lysine site: K1576) (UniProt P11717) | 0.605 (active)
12 | UniProt Q96TA1 (lysine site: K430) | 1.69 (active)
13 | UGDH (lysine site: K107) (UniProt O60701) | 1.1 (active)
14 | DSG2 (lysine site: K430) (UniProt Q14126) | 6.01
15 | PLOD2 (lysine site: K358) (UniProt O00469) | 2.23
16 | MYH9 (lysine site: K860) (UniProt P35579) | 2.67
17 | RPS19 (lysine site: K144) (UniProt P39019) | 1.75 (active)
18 | UniProt P05787 (lysine site: K483) | 2.46
19 | DYNC1H1 (lysine site: K4406) (UniProt Q14204) | 3.65
20 | RPL35A (lysine site: K95) (UniProt P18077) | 3.1

Row | Target | lysine labeling ratio R10:1
21 | SPTAN1 (lysine site: K2000) (UniProt Q13813) | 0.553 (active)
22 | ROBO1 (lysine site: K232) (UniProt Q9Y6N7) | 5.29
23 | UniProt P02533 (lysine site: K251) | 5.36
24 | MSLN (lysine site: K559) (UniProt Q13421) | 2.61
25 | WDR1 (lysine site: K569) (UniProt O75083) | 5.89
26 | AGRN (lysine site: K1589) (UniProt O00468) | 5.07
27 | LNPEP (lysine site: K726) (UniProt Q9UIQ6) | 0.91 (active)
28 | ROBO1 (lysine site: K733) (UniProt Q9Y6N7) | 5.78
29 | CDK5 (lysine site: K33) (UniProt Q00535) | 6.8
30 | P4HB (lysine site: K103) (UniProt P07237) | 4.27
31 | ARPC2 (lysine site: K275) (UniProt O15144) | 2.12
32 | SEMA3C (lysine site: K616) (UniProt Q99985) | 5.77
33 | UniProt P62269 (lysine site: K47) | 1.41 (active)
34 | XRCC5 (lysine site: K36) (UniProt P13010) | 2.42
35 | ITGAV (lysine site: K446) (UniProt P06756) | 2.59
36 | HSP90B1 (lysine site: K630) (UniProt P14625) | 2.66
37 | UniProt Q29980 (lysine site: K196) | 4.62
38 | TLN1 (lysine site: K1544) (UniProt Q9Y490) | 1.54 (active)
39 | CCT5 (lysine site: K392) (UniProt P48643) | 2.73
40 | SHMT2 (lysine site: K103) (UniProt P34897) | 4.3
